A selection: hits, their analogues and other compounds. The true share with any hit is near 5.2%.
Tau ThT inhib: tau fibrillization inhibition (ThT binding) | P10636 | recombinant tau K18 P301L, heparin-induced fibrillization, ThT fluorescence | Potency, µM (series often up to 57.4 µM), most hits filed as inhibitors | hit rate 2.1% among 270,000 | AID 1460; further: nearly all actives have a fitted effect of over 55% in size
Target sequence (P10636 561-689 P618L limits assumed): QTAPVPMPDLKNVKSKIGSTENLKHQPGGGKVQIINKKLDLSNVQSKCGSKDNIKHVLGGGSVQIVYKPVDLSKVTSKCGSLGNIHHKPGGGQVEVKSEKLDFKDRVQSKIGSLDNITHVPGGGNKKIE
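Aggregation was driven by heparin (20 uM final) acting on recombinant tau […] bearing P301L in 100 mM sodium acetate pH 7; fibrils were detected with Thioflavin T.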
Tau fluor cs: counter-screen for tau fibril formation inhibitors. tau K18 P301L (four-repeat tau fragment) Alexa594 fluorescence, heparin fibrillization. Potency, µM (highest dose often 57.7 µM). hit rate 0.93% among 280,000; further: nearly all actives have a fitted effect of over 55% in size
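Human K18 P301L tau (15 uM unlabeled plus 0.24 uM Alexa 594-labeled, final) in 100 mM sodium acetate pH 7 was mixed with compound and 20 uM heparin and incubated 6 hr at 37 C.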
Sfp PPTase inh: blocks B. subtilis Sfp PPTase activity. Q9F4F7. Biochemical Sfp PPTase activity, qHTS. Potency, µM, most hits filed as inhibitors. hit rate 3.5% among 310,000;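 further: the enzyme is Sfp with the accession as filed and its product quenches rhodamine fluorescence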
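Fluorescence-quenching assay: 15 nM Sfp-PPTase preincubated 15 min at room temperature with compound, then 5 uM rhodamine-CoA and 12.5 uM BHQ-2-labelled YbbR peptide added. Fluorescence (ex 525/em 598 nm) read at start and after 30 min; difference gives rate.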
FBPA coupling cs: inhibits coupling enzyme system, counter-screen for aldolase hits. coupling enzyme system counterscreen, AmpLite Red fluorescence. activity change, negative = inhibition, % at 58.2 µM, hits read low. hit rate 0.67% among 290,000. AID 2472; in the data active means activity change below about -30%
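Coupling enzymes only (glyceraldehyde-3-phosphate) + compound, at 57.5 uM final, 10 min RT; add substrate/coupling/AmpLite Red mix, 20 min RT; fluorescence ex 525/em 598 nm. Actives flag coupling-system interference.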
Tau fibril FP: tau fibrillization inhibition (FP); P10636; K18 P301L tau heparin fibrillization, Alexa594 FP, 6 h; Potency, µM (titrated, usually from 57.7 µM), actives largely listed as inhibitors; hit rate 0.39% among 280,000; further: nearly all actives have a fitted effect of over 55% in size
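Human K18 P301L fragment (15 uM unlabeled plus 0.24 uM Alexa 594-labeled) in 100 mM sodium acetate pH 7 with compound, aggregation induced by 20 uM heparin for 6 hr at 37 C. ThT (30 uM) added for 1 hr, then Alexa 594 FP read.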
Numbers stand for hits; - = inactive; ? = inconclusive; . = no result given; [ ] = another dose, or the depositor's remark. Unless noted, the call rests on the fitted dose curve; in most records, active means well fitted curve in the direction sought with a large enough effect; inconclusive means small, poorly fitted or top-dose-only effect, or another doubt; inactive means no such curve, though single readings can be large; an effect the other way counts as inactive or inconclusive.

SMILES | Tau ThT inhib | Tau fluor cs | Sfp PPTase inh | FBPA coupling cs | Tau fibril FP
Cc1[nH][nH]c(=O)c1C(c1ccc(-c2ccc(Cl)c(C(=O)O)c2)o1)c1c(C)[nH][nH]c1=O | 10µM | - | - | -48 | ?
CCC(Nc1ncnc2ccc(-c3c(C)noc3C)cc12)c1ccccc1 (stereo not drawn) | . | . | - | - | .
Cn1c(C(=O)NCCc2ccccc2)cc2sc(Cl)cc21 | ? | - | . | . | -
Cc1ccc(NC(=O)CN(C)S(=O)(=O)c2ccc3c(c2)n(C)c(=O)c(=O)n3C)cc1C | - | - | . | . | -
CCN1CCN(CCOc2ccc(Br)cc2C)CC1 | - | - | 50µM | - | -
Cc1nnc(NC(=O)CSCc2cc(=O)c3ccccc3[nH]2)s1 | - | - | . | . | -
CCc1ccccc1NC(=O)N1CCC(CN2CCc3ccccc3C2)CC1 | - | - | . | . | -
CCC(=O)N1c2ccc(S(=O)(=O)NCc3ccc(F)cc3)cc2CC1C (stereo not drawn) | - | - | . | . | -
Cc1[nH]c(=S)[nH]c(=O)c1CCC1OCCO1 | . | - | 79µM | - | -
Cc1cnc(CNc2ncncc2-c2ccoc2)cn1 | . | . | - | - | .
O=C(O)CCCCCn1c(O)c(C=C2N=c3ccccc3=N2)sc1=S | 13µM | ? | ? | - | -
CC(C)(C)c1ccccc1OCCCCCn1ccnc1 | - | - | 56.2µM | - | -
CCOc1ccccc1NC(=O)N1CCc2c(sc3c2CCCC3)C1c1ccccc1 (stereo not drawn) | - | - | . | . | -
Cc1cc(NS(=O)(=O)c2ccccc2)c(C)c(Cl)c1O | - | - | - | - | -
CC(C)(C)c1cc(C(=S)N2CCN(CCO)CC2)cc(C(C)(C)C)c1O | - | - | 3.2µM | - | -
COc1ccc(C(NC(=O)/C=C/c2ccco2)c2ccc(OC)cc2)cc1 | - | - | 25µM | - | -
CCOc1ccc(/C=N/NC(=O)Nc2ccccc2)cc1 | - | - | - | - | -
CC(=O)c1cccc(Nc2nc(-c3cccc([N+](=O)[O-])c3)cs2)c1 | 4µM | 7.1µM[quencher] | - | - | -
O=C(Cn1nnc(-c2ccccc2)n1)N/N=C/c1cccc([N+](=O)[O-])c1 | - | - | - | - | -
Cc1noc(C)c1COC(=O)CCCc1c[nH]c2ccccc12 | - | - | 50µM | - | -
CC(NC(=O)/C=C/c1ccco1)c1nc2ccccc2n1Cc1cccc(Cl)c1 (stereo not drawn) | - | - | 28µM | - | -
Cc1ccsc1/C=C/c1ccc2cccc(O)c2n1 | ? | ? | 50.1µM | - | -
O=C(Cc1coc2ccc3ccccc3c12)N1CCCC1 | - | - | - | -37 | -
Cc1nc2sc(C(=O)N(C)c3ccccc3)c(NC(=O)c3ccccc3Cl)c2c(C)c1C | - | - | . | . | -
CCOC(=O)c1c(NC(=O)C2CCCO2)sc(C(=O)OC(C)(C)C)c1C (stereo not drawn) | - | - | 45µM | - | -
SMILES | Tau ThT inhib | Tau fluor cs | Sfp PPTase inh | FBPA coupling cs | Tau fibril FP
CC(=O)c1ccc(NC(=O)Cn2c(-n3nc(C)cc3C)nc(C)c(C)c2=O)cc1 | ? | - | . | . | ?
COc1ccc(-c2cc(C(=O)NCc3ccc(F)cc3)no2)cc1 | - | - | . | . | -
CCCc1cc(=O)n2[nH]c(NCc3ccccc3OC)nc2n1 | - | - | . | . | -
Cc1ccc(-c2nc(CN3CCCCC3)cc(CN3CCCCC3)c2O)cc1 | - | - | 40µM | - | -
Oc1nc(Nc2ccccc2)sc1/C=C1\C=Nc2ccccc21 | 3.5µM | 8.9µM[quencher] | - | - | -
Cc1ccsc1/C=N/Nc1ncnc2nc[nH]c12 | - | - | 50µM | - | -
Cc1oc(=O)c(NC(=O)c2cccc(Cl)c2)cc1C(=O)c1ccccc1 | ? | - | 8.9µM | - | ?
C/C(=N\NC(=S)Nc1cccc(C)c1)c1ccco1 | - | - | - | - | -
CCOc1cc(/C=C2\SC(=S)N(C(C(=O)O)c3ccccc3)C2=O)ccc1O (stereo not drawn) | ? | - | 40µM | - | -
COC(=O)C(C(C)=O)C(NC(=O)NCc1ccccc1)c1ccccc1 (stereo not drawn) | -[11.5 µM] | -[11.6 µM] | - | - | -[11.6 µM]
COc1ccc(NC(=O)c2cc3ccccc3o2)c(OC)c1 | - | - | . | . | -
Nc1ncnc2c1nc(N1CCCCC1)n2[C@@H]1O[C@@H]2COP(=O)(O)O[C@H]2[C@H]1O | . | . | - | - | .
COCCNC(=O)c1ccc(C2SCC(=O)N2Cc2ccco2)cc1 (stereo not drawn) | - | - | 11.2µM | - | -
CCN(CC)CCN1C(=O)C(O)=C(C(=O)c2cccs2)C1c1ccc(C)o1 (stereo not drawn) | - | - | - | - | -
CC1CCN(S(=O)(=O)c2ccc3c(ccn3CC(=O)NCc3ccccc3F)c2)CC1 | - | - | . | . | ?
CCOC(=O)C1=C(O)/C(=C/c2cn(CC(=O)N3CCCC3)c3ccccc23)SC1=Nc1ccccc1 | ? | - | 32µM | - | -
COC(=O)[C@@H]1OC(c2ccccc2)O[C@H]1C(=O)OC | . | . | - | - | .
Cc1ccc(Nc2nc(C)nc(N)c2S(=O)(=O)c2ccccc2)cc1 | - | - | . | . | -
COCCCn1c(SCC(N)=O)nnc1-c1ccccc1 | - | - | - | - | -
COc1cc(OC)c(NS(=O)(=O)c2cc3c(cc2C)NC(=O)CO3)cc1Cl | - | - | . | . | -
S=c1nccc(-c2ccc(Cl)cc2)[nH]1 | ? | - | - | - | ?
CC(C)=CCC/C(C)=C/CO/N=C1/C[C@@H](O)[C@@H](O)[C@@H]2[C@@H]3C(=O)N(C4CCCCC4)C(=O)[C@H]3CC[C@@H]12 | -[11.5 µM] | -[11.6 µM] | - | - | -[11.6 µM]
O=C(NCc1ccco1)[C@@H]1CSC2c3ccccc3C(=O)N21 (stereo partly drawn) | - | - | 35µM | - | -
COc1cc(C)c(C)cc1S(=O)(=O)Nc1cccc(-c2ccc(N3CCOCC3)nn2)c1 | - | - | . | . | -
O=C1c2sc3nc4c(c(=O)n3c2C(=O)N1c1ccccc1)CCC4 | - | - | ? | - | -
O=C(Nc1ccc(N2CCCC(O)C2)cc1)c1snc2c(=O)[nH]cnc12 (stereo not drawn) | 3.5µM | - | - | - | -
Cc1ccc(NC(=O)c2ncn(-c3ccccc3)n2)cc1Cl | ? | - | . | . | -
CCOc1ccc2nc3sc(C(=O)N4CCN(C)CC4)c(N)c3cc2c1 | 13µM | ? | - | - | -
COc1ccc(N2CCN(CCCNC(=O)c3cc(Nc4ccccc4OC)nc4ccccc34)CC2)cc1 | ? | 8.9µM[quencher] | . | . | -
COc1cc(/C=N/Nc2nn3cnnc3c3ccccc23)ccc1O | ? | - | 40µM | - | -

Source: PubChem BioAssay
